{"source": "the supplement of paper PMC9023506", "note": "Structures can show the parent of a compound that is named as a salt.", "data": [{"tested_on": "Danio rerio larvae (5 dpf)", "experiment": "activity during first hour (no stimuli), difference vs DMSO (percentage points (treated minus DMSO)); higher = more of the behaviour than the DMSO vehicle control", "conditions": "10 µM; exposure time: 3 h pre-incubation + 3 h imaging", "description": "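5-dpf wild-type zebrafish larvae were imaged in 96-well plates. They were treated with 190 Tocris FDA-approved drugs at 10 µM (1 µl/ml DMSO) for 3 h before and 3 h during imaging at 28.5 °C, 48 larvae per drug. Automated image analysis gave % time moving and optomotor responses. Values are drug group mean minus DMSO vehicle mean (n=844), in percentage points, for 10 behaviours.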", "values": [{"smiles": "CC(=O)Oc1ccccc1C(=O)O", "note": "[Aspirin]", "activity during first hour": -0.0609}, {"smiles": "CC(C)(C#N)c1cc(Cn2cncn2)cc(C(C)(C)C#N)c1", "note": "[Anastrozole]", "activity during first hour": 3.37}, {"smiles": "C[C@H]1C[C@@H]2[C@H]([C@@H](O)C[C@@]3(C)[C@H]2CC[C@]3(O)C(=O)CO)[C@@]2(C)C=CC(=O)C=C12", "note": "[Methylprednisolone]", "activity during first hour": 0.814}, {"smiles": "Nc1ccn([C@@H]2O[C@H](CO)[C@@H](O)C2(F)F)c(=O)n1", "note": "[Gemcitabine hydrochloride]", "activity during first hour": -4.38}, {"smiles": "Brc1c(NC2=NCCN2)ccc2nccnc12", "activity during first hour": -17}, {"smiles": "CCCCCCCCc1ccc(CCC(N)(CO)CO)cc1", "activity during first hour": -17.7}, {"smiles": "Nc1ncn([C@H]2C[C@H](O)[C@@H](CO)O2)c(=O)n1", "note": "[Decitabine]", "activity during first hour": 0.325}, {"smiles": "CC(=O)O[C@H]1C(=O)[C@@]2(C)[C@H]([C@H](OC(=O)c3ccccc3)[C@]3(O)C[C@H](OC(=O)[C@H](O)[C@@H](NC(=O)c4ccccc4)c4ccccc4)C(C)=C1C3(C)C)[C@]1(OC(C)=O)CO[C@@H]1C[C@@H]2O", "note": "[Taxol]", "activity during first hour": 1.84}, {"smiles": "NC(=O)OCC(COC(N)=O)c1ccccc1", "note": "[Felbamate]", "activity during first hour": -2.12}, {"smiles": "O=C1CCc2cc(OCCCCc3nnnn3C3CCCCC3)ccc2N1", "note": "[Cilostazol]", "activity during first hour": 10.3}, {"smiles": "Clc1ccc2nsnc2c1NC1=NCCN1", "note": "[Tizanidine hydrochloride]", "activity during first hour": -14.2}, {"smiles": "NC(=O)c1ncn([C@@H]2O[C@H](CO)[C@@H](O)[C@H]2O)n1", "note": "[Ribavirin]", "activity during first hour": 1.58}, {"smiles": "CCOc1cc(CC(=O)N[C@@H](CC(C)C)c2ccccc2N2CCCCC2)ccc1C(=O)O", "note": "[Repaglinide]", "activity during first hour": 5.41}, {"smiles": "Cc1ccc(-c2cc(C(F)(F)F)nn2-c2ccc(S(N)(=O)=O)cc2)cc1", "note": "[Celecoxib]", "activity during first hour": -5.35}, {"smiles": "OC(c1cc(C(F)(F)F)nc2c(C(F)(F)F)cccc12)C1CCCCN1", "note": "(stereo not given) [Mefloquine hydrochloride]", "activity during first hour": -1.64}, {"smiles": "Nc1cc(N2CCCCC2)nc(N)[n+]1[O-]", "note": "[Minoxidil]", "activity during first hour": 2.82}, {"smiles": "O=C(NCC1CCCCN1)c1cc(OCC(F)(F)F)ccc1OCC(F)(F)F", "note": "(stereo not given) [Flecainide acetate]", "activity during first hour": 0.441}, {"smiles": "CCOc1nc2cccc(C(=O)O)c2n1Cc1ccc(-c2ccccc2-c2noc(=O)[nH]2)cc1", "note": "[Azilsartan]", "activity during first hour": 3.52}, {"smiles": "CC(CCc1ccc(O)cc1)NCCc1ccc(O)c(O)c1", "note": "(stereo not given) [Dobutamine hydrochloride]", "activity during first hour": -1.97}, {"smiles": "CCOC(=O)[C@H](CCc1ccccc1)N[C@@H](C)C(=O)N1[C@H](C(=O)O)C[C@@H]2CCC[C@@H]21", "note": "[Ramipril]", "activity during first hour": 2.6}, {"smiles": "CC(C)OC(=O)C(C)(C)Oc1ccc(C(=O)c2ccc(Cl)cc2)cc1", "note": "[Fenofibrate]", "activity during first hour": 6.44}, {"smiles": "CN[C@H]1CC[C@@H](c2ccc(Cl)c(Cl)c2)c2ccccc21", "note": "[Sertraline hydrochloride]", "activity during first hour": -24.2}, {"smiles": "COC(c1ccccc1)(c1ccccc1)[C@H](Oc1nc(C)cc(C)n1)C(=O)O", "note": "[Ambrisentan]", "activity during first hour": 1.9}, {"smiles": "NC(=O)N1c2ccccc2C=Cc2ccccc21", "note": "[Carbamazepine]", "activity during first hour": -2.68}, {"smiles": "CC/C(=C(\\c1ccccc1)c1ccc(OCCN(C)C)cc1)c1ccccc1", "note": "[Tamoxifen citrate]", "activity during first hour": 31.4}, {"smiles": "CC[C@H]1OC(=O)[C@H](C)[C@@H](O[C@H]2C[C@@](C)(OC)[C@@H](O)[C@H](C)O2)[C@H](C)[C@@H](O[C@@H]2O[C@H](C)C[C@H](N(C)C)[C@H]2O)[C@](C)(O)C[C@@H](C)CN(C)[C@H](C)[C@@H](O)[C@]1(C)O", "note": "[Azithromycin]", "activity during first hour": -12.2}, {"smiles": "O=C1CCc2ccc(OCCCCN3CCN(c4cccc(Cl)c4Cl)CC3)cc2N1", "note": "[Aripiprazole]", "activity during first hour": 8.28}, {"smiles": "N#Cc1ccc(C(c2ccc(C#N)cc2)n2cncn2)cc1", "note": "[Letrozole]", "activity during first hour": -3.63}, {"smiles": "Clc1ccc(COC(Cn2ccnc2)c2ccc(Cl)cc2Cl)c(Cl)c1", "note": "(stereo not given) [Miconazole nitrate]", "activity during first hour": -18.4}, {"smiles": "CN1CCN(CCCN2c3ccccc3Sc3ccc(Cl)cc32)CC1", "note": "[Prochlorperazine dimaleate]", "activity during first hour": 10.4}, {"smiles": "CCOc1ccccc1OCCN[C@H](C)Cc1ccc(OC)c(S(N)(=O)=O)c1", "note": "[Tamsulosin hydrochloride]", "activity during first hour": 7.36}, {"smiles": "CCC(=O)O[C@]1(C(=O)SCF)[C@H](C)C[C@H]2[C@@H]3C[C@H](F)C4=CC(=O)C=C[C@]4(C)[C@@]3(F)[C@@H](O)C[C@@]21C", "note": "[Fluticasone propionate]", "activity during first hour": 7.17}, {"smiles": "Cc1ccc(N(CC2=NCCN2)c2cccc(O)c2)cc1", "note": "[Phentolamine Mesylate]", "activity during first hour": 9.58}, {"smiles": "CC(C)C(=O)OCC(=O)[C@@]12O[C@H](C3CCCCC3)O[C@@H]1C[C@H]1[C@@H]3CCC4=CC(=O)C=C[C@]4(C)[C@H]3[C@@H](O)C[C@@]12C", "note": "[Ciclesonide]", "activity during first hour": -9.57}, {"smiles": "COc1cc(Nc2c(C#N)cnc3cc(OCCCN4CCN(C)CC4)c(OC)cc23)c(Cl)cc1Cl", "note": "[Bosutinib]", "activity during first hour": -16.6}, {"smiles": "COc1ccccc1Oc1c(NS(=O)(=O)c2ccc(C(C)(C)C)cc2)nc(-c2ncccn2)nc1OCCO", "note": "[Bosentan]", "activity during first hour": 1.27}, {"smiles": "Nc1nc(NC2CC2)c2ncn([C@H]3C=C[C@@H](CO)C3)c2n1", "note": "[Abacavir hemisulfate]", "activity during first hour": 8.55}, {"smiles": "CCOc1nc2cccc(C(=O)O)c2n1Cc1ccc(-c2ccccc2-c2nnn[nH]2)cc1", "note": "[Candesartan]", "activity during first hour": 4.62}, {"smiles": "COc1cc2nccc(Oc3ccc(NC(=O)C4(C(=O)Nc5ccc(F)cc5)CC4)cc3)c2cc1OC", "activity during first hour": 20}, {"smiles": "OCCOCCN1CCN(C2=Nc3ccccc3Sc3ccccc32)CC1", "note": "[Quetiapine hemifumarate]", "activity during first hour": 12.9}]}]}
